Assay outcomes (PubChem)
Gal4-VP16 FLuc – Gal4-VP16 reporter inhibition counter-screen; Drosophila S2 Gal4-VP16 UAS-luciferase, luminescence, 20 h; Potency, µM (series often up to 53.6 µM), without a hit: at the highest dose activity, negative = inhibition, most hits filed as inhibitors; actives 3.5% (n = 310,000); AID 2546;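 further: Gal4-VP16 expression switched on by copper sulfate through the metallothionein promoter; potency means the concentration at half of the fitted maximal effect; on the % scale 0 is the no-effect control and ±100 the full control effect; nearly all actives have a fitted effect of over 50% in size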
TRPV1 agonist – agonists of human vanilloid receptor 1 (TRPV1); Q8NER1; TRPV1-expressing cells, Fluo-8 calcium influx, agonist mode; activation, % at 8.33 µM; actives 0.19% (n = 320,000); AID 540275; in the data active means activation above about 80%; inconclusive means between about 30% and that limit; further: 0% is about no effect
Target sequence (Q8NER1 whole entry, looked up): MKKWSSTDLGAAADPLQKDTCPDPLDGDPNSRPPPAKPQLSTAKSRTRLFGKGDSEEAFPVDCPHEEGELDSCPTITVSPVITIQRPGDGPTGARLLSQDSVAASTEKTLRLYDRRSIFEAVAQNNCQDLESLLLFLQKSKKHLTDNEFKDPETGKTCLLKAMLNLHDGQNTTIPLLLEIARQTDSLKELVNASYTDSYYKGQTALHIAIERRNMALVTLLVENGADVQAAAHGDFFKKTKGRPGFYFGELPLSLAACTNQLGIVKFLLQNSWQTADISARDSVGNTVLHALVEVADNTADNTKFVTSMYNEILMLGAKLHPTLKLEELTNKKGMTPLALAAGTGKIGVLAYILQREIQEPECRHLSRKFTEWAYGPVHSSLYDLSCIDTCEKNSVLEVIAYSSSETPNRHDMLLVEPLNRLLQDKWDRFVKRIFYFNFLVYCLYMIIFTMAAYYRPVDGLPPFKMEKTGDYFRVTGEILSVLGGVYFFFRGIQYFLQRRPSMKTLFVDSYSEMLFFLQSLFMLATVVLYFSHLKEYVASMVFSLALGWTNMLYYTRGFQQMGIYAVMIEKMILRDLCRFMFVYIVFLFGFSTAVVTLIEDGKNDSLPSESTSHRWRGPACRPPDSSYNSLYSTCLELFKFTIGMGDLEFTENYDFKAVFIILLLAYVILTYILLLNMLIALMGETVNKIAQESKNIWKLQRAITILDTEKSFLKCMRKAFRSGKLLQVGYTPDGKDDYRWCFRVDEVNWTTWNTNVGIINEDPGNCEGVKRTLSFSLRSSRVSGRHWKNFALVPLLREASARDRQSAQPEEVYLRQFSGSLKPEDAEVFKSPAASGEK
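TRPV1-expressing cells were cultured overnight at 35.5C and loaded with Fluo-8 calcium dye for 40 to 90 min at room temperature. After a 10 s baseline, compound was added and calcium influx was read kinetically for 3 min (ex 480/em 520 nm).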
uPA surface inh – inhibitors of cell surface uPA generation; actives 0.31% (n = 330,000); Potency, µM (series often up to 38.3 µM), inactives show top-dose activity change, negative = inhibition, usual class: inhibitors; cell surface uPA generation assay, qHTS; active means well fitted inhibition curve with a large enough effect; inconclusive means small, poorly fitted or top-dose-only effect; inactive means no such curve, though single readings can be large or run the other way; tested in mouse RAW 264.7 cells; further: potency means the concentration at half of the fitted maximal effect; on the % scale 0 is the no-effect control and ±100 the full control effect; nearly all actives have a fitted effect of over 55% in size
TRPV1 PAM – enhances activation of the human vanilloid receptor TRPV1; TRPV1-expressing cells, Fluo-8 calcium influx, capsaicin EC20 potentiation; potentiation, % at 8.33 µM; actives 0.02% (n = 320,000); AID 540277; in the data active means potentiation above about 80%; inconclusive means between about 30% and that limit; further: 0% is about no effect
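TRPV1-expressing cells were cultured overnight at 35.5C and loaded with Fluo-8 calcium dye for 40 to 90 min at room temperature. After a 10 s baseline, compound was added and calcium influx was read kinetically for 3 min (ex 480/em 520 nm).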
RORgamma inh – inhibitors of mouse ROR gamma transcriptional activity. Drosophila S2 Gal4-RORgamma UAS-luciferase reporter, 20 h. actives 5.4% (n = 310,000). AID 2551. Potency, µM (doses to about 53.6 µM), inactives show at the top dose activity change, negative = inhibition, most hits filed as inhibitors; further: potency means the concentration at half of the fitted maximal effect; on the % scale 0 is the no-effect control and ±100 the full control effect; nearly all actives have a fitted effect of over 60% in size
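Stable Schneider cell line, Gal4 DNA-binding domain fused to ROR gamma, UAS-luciferase. Cmpd 1 hr RT → CuSO4 700 uM final → 20 hr RT → luciferase reagent 10 min → luminescence.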
* hit, by the source's call; ? = inconclusive; . = no result given; [ ] = dose if it differs, or a comment. Only some compounds are listed: those with a hit (about 5.8% of all), similar ones and a draw of the others. Unless noted, the call rests on the fitted dose curve; in most records, active means well fitted curve in the direction sought with a large enough effect; inconclusive means small, poorly fitted or top-dose-only effect, or another doubt; inactive means no such curve, though single readings can be large; an effect the other way counts as inactive or inconclusive.

SMILES | Gal4-VP16 FLuc | TRPV1 agonist | uPA surface inh | TRPV1 PAM | RORgamma inh
CC1CCCCC1NC(=O)NC(=O)CCl (configuration not stated) | 6.3µM* | -2 | -19% | 7 | 5µM*
Cc1ccnc(SCC(=O)Nc2sc3c(c2C#N)CCCC3)n1 | 7.1µM* | 2 | 9% | 27 | ?
Fc1ccc(-n2c(-c3ccc4ccccc4n3)n[nH]c2=S)cc1Cl | -10% | 6 | -5% | 10 | ?
COc1cccc(N=c2oc3ccc(OC)cc3cc2-c2nc3ccccc3[nH]2)c1 | -26% | 7 | -8% | 13 | 14µM*
CC1CC(C)(C)NC(=S)N1CCC(=O)N1c2ccccc2CC1C (configuration not stated) | 18µM* | 1 | -1% | 2 | 4µM*
N#CCC(=O)N/N=C/c1c(-c2ccccc2)n(-c2ccccc2)c2ccccc12 | -6% | 2 | 10% | 5 | 4%
COc1cc(/C=N/n2cnnc2)ccc1OC(=O)c1cccnc1 | 11µM* | -6 | -3% | -12 | ?
COc1ccc(C(=O)O/N=C(\N)Cc2ccc(Cl)cc2)cc1OC | 16µM* | 7 | -16% | -1 | ?
FC(F)(F)c1cc(CCN2C(=S)NC[C@@H]2Cc2ccccc2)cc(C(F)(F)F)c1 | 2.8µM* | 3 | 2% | -12 | 3.5µM*
Cc1sc2ncnc(N(C)Cc3ccco3)c2c1C | -20% | -1 | -3% | 16 | 12%
Cc1ccc(/C=c2/sc3nnc(-c4ccccc4Cl)n3c2=O)o1 | ? | -1 | 2% | 9 | 4.5µM*
O=C(NCc1cccnc1)c1ccc(-c2ccc(Cl)cc2)o1 | -12% | 86* | -15% | -17 | ?
Cc1ccc(S(=O)(=O)N2CCCNCC2)cc1 | -8% | 0 | 1% | -1 | 9%
O=C(NCc1n[nH]c(=S)n1-c1ccc(F)cc1)c1ccc(S(=O)(=O)N2CCCCC2)cc1 | -2% | -1 | 2% | 16 | -24%
O=S(=O)(c1ccccc1)N1CCN(c2cc(-c3ccccc3)nc3ncnn23)CC1 | 5.6µM* | 2 | . | 2 | ?
COC(=O)CCC(=O)NC(=S)Nc1c(C)cccc1C | ? | -1 | 5% | 5 | ?
NS(=O)(=O)c1ccc(NC(=S)Nc2ccc(C(=O)N3CCCCC3)cc2)cc1 | 2% | -1 | 7% | 0 | 30%
O=C(/C=C/c1ccc(/C=C/C(=O)Nc2ccc(C3=NCCN3)cc2)cc1)Nc1ccc(C2=NCCN2)cc1 | -4% | . | . | . | 15%
COc1ccc(C2C=C(C34CC5CC(CC(C5)C3)C4)NC(=S)N2)cc1 (configuration not stated) | 1.6µM* | 1 | 17% | 13 | 0.79µM*
CCCCN(C)CCC(=O)Nc1ccc(F)c(F)c1 | -14% | 3 | 2% | -10 | 16%
CCNC(=S)N/N=C/c1cn(Cc2ccccc2F)c2ccccc12 | -7% | -3 | -3% | 1 | 10%
COC(=O)c1ccc(C(NC(=O)c2ccccc2)[C@]2(C)C[C@H]2C2CCCCC2)cc1 (some centres not stated) | 2% | . | . | . | 1%
C/C(=N\Oc1cccc(F)n1)c1ccc(Cl)cc1Cl | 17% | -5 | 10% | 7 | 6%
O=c1[nH]c(NCCCO)nc2c1C1(CCCC1)Cc1ccccc1-2 | 7% | ? | -6% | -8 | 26%
Cc1cc(Cl)ccc1NC(=S)NCCCO | -2% | 2 | 6% | 8 | 7%
SMILES | Gal4-VP16 FLuc | TRPV1 agonist | uPA surface inh | TRPV1 PAM | RORgamma inh
Cc1cc(C(=S)N2CCOCC2)c(C)n1-c1ccc(F)cc1 | -25% | 9 | -3% | -10 | ?
CCc1cc(-c2n[nH]c(C)c2-c2ccc3c(c2)OCCO3)c(O)cc1O | ? | . | . | . | 13µM*
O=c1[nH]c2ccc(Cl)cc2c(-c2ccccc2)c1SC(=S)N1CCCCC1 | 7.1µM* | 0 | -2% | 1 | 5.6µM*
CCOCc1nnc(NC(=O)c2ccc3c(c2)OCO3)s1 | . | . | 4% | . | .
N#C/C(=N\Nc1ccc(S(=O)(=O)N2CCCCCC2)cc1)C(N)=S | ? | -2 | 0% | 13 | 11µM*
N#Cc1ccc(C23OCCN2CCn2c3c3ccccc3[n+]2[O-])cc1 (configuration not stated) | . | . | 2.2µM* | . | .
CNC(=S)Nc1ccc(Cc2ccncc2)cc1 | -5% | -1 | -8% | 1 | -22%
CCCCN(C)C(=O)Cn1nc(-c2ccc(Cl)cc2)ccc1=O | -4% | 7 | -5% | -3 | -18%
O=C(CSc1ccc(-c2cccc([N+](=O)[O-])c2)nn1)NC1CCCC1 | -2% | 3 | 9% | 5 | 1.8µM*
CC[C@@]12CCCN3CCc4c(n(c5ccccc45)C(=O)C1)[C@H]32 | -3%[17 µM] | . | . | . | -1%[16.9 µM]
